Calls of active or inactive are those of the source.
system: PRMT1 (protein arginine N-methyltransferase 1); assay: PRMT1 binders on small-molecule microarrays, primary screen, biochemical, small-molecule microarray, 635 nm fluorescence (AID 1088); details: small-molecule microarray binding, higher = more signal;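 also: binding of Prmt1 protein to compounds spotted on small-molecule microarray slides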

For NC(=O)[C@@H]1[C@H]2C(=O)O[C@H](c3ccccc3)[C@H](c3ccccc3)N2[C@H](c2ccc(O)cc2)[C@@]12C(=O)Nc1ccc(C#CC3(O)CCCCCC3)cc12, which composite z-score is on record?
The composite z-score was 0.454.

With COc1cc2c(cc1O)C(C1CC1)N(Cc1cc3c(cc1Br)OCO3)CC2 (centres undefined) as the compound, how does the composite z-score read?
Its composite z-score is -0.221.

Which composite z-score does the source give for CCCCCC1=C2CNC(CCC)(C(=O)OC)C=C2C(C)C1=O (centres undefined) here?
Its composite z-score is -0.523.

With COc1ccc(C(O)C2C=CC3C(=O)NC(=O)C3N2Nc2ccccn2)c2ccccc12 (centres undefined) as the compound, how does the composite z-score read?
Its composite z-score is -0.385.

For COC(=O)C(CC#Cc1ccc2c(c1)[C@]1(C(=O)N2)[C@H](C(=O)O)[C@H]2C(=O)O[C@H](c3ccccc3)[C@H](c3ccccc3)N2[C@@H]1c1ccc(O)cc1)C(=O)OC, which composite z-score is on record?
Its composite z-score is 0.615.

For CC1(C)[C@@H]2CC(C(O)C3C=CC4C(=O)N(c5ccccc5)C(=O)C4N3Nc3ccccc3)=C[C@H]1C2 (some centres undefined), which composite z-score is on record?
The composite z-score was -0.0035.

For COc1ccc([Si](C)(C)[C@H]2[C@H](CCn3cc([C@H](O)c4ccccc4)nn3)O[C@@]3(C(=O)N(Cc4cccc(N5CCOC5=O)c4)c4ccccc43)[C@@H]2C)cc1, which composite z-score is on record?
The composite z-score was 0.961.

For COc1cc2c(cc1O)C=[N+](Cc1cccc(OC(F)(F)F)c1)CC2, which composite z-score is on record?
The composite z-score was 0.224.

Which composite z-score does the source give for COC(=O)[C@@]1(Cc2ccc(OC)cc2)[C@H]2c3cc(C(=O)N(C)C)n(CCN4CNCC4=O)c3C[C@H]2CN1C(=O)c1ccccc1 here?
The composite z-score was -1.13.

system: not listed separately; assay: yeast growth modulation, basal conditions, primary screen, YJM789 clinical isolate, OD600, 24 h (AID 1089);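 also: growth of clinical yeast isolate S. cerevisiae YJM 789 seeded 1000 cells per well; test concentration not given here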; details: S. cerevisiae YJM789 growth, higher = more signal, called active from +8 up or from −8 down

With CCOC(=O)C1=CCC(c2ccc(C)cc2)N(S(=O)(=O)c2ccc(C)cc2)C1 (centres undefined) as the compound, how does the z-score read?
Its z-score is 0.564 (inactive).

For CN(C)CCCNC(=O)[C@@]1(c2ccc([N+](=O)[O-])cc2)CC(=O)N(C2CCCCC2)[C@@H]1c1ccc(CO)cc1, which z-score is on record?
Its z-score is 1.78 (inactive).

For CC(=O)N1Cc2ccccc2C[C@@]2(COC(c3ccc(OCCCO)cc3)=N2)C1=O, which z-score is on record?
Its z-score is -3.98 (inactive).

For COCCOC(=O)N1C(=O)[C@@]2(c3cc(C#CC4=CCCCC4)ccc31)[C@H](C(=O)Nc1nc3ccccc3s1)[C@H]1C(=O)O[C@H](c3ccccc3)[C@H](c3ccccc3)N1[C@@H]2c1ccc(OCCO)cc1, which z-score is on record?
Its z-score is 2.47 (inactive).

With C=CC[C@]1(C(=O)N2CCCCC2)N=C(c2ccc(OCCCO)cc2)O[C@H]1c1ccccc1 as the compound, how does the z-score read?
Its z-score is -1.97 (inactive).

For O=C1NCC(=O)N2[C@@H]1C[C@@H](C(=O)O)[C@H]2c1cccc(OCCO)c1, which z-score is on record?
Its z-score is -0.215 (inactive).

Which z-score does the source give for O=C1O[C@H](c2ccccc2)[C@H](c2ccccc2)N2[C@H]1[C@@H](C(=O)O)[C@]1(C(=O)Nc3ccc(C#CCCO)cc31)[C@H]2c1ccc(O)cc1 here?
The z-score was 0.396 (inactive).

With C=CCOC(=O)[C@H]1[C@@H]2C(=O)O[C@@H](c3ccccc3)[C@@H](c3ccccc3)N2[C@@H](c2ccc(OCCOC(=O)[C@@H]3C[C@@H]4C(=O)N[C@@H](CCCCN(C)C)C(=O)N4[C@@H]3c3ccc(O)cc3)cc2)[C@]12C(=O)Nc1ccc(I)cc12 as the compound, how does the z-score read?
The z-score was 1.36 (inactive).

With CC(C)(C)OC(=O)CC[C@]12N=C(c3ccc(OCCCO)cc3)O[C@H]1c1ccccc1N(CCS(=O)(=O)c1ccccc1)C2=O as the compound, how does the z-score read?
The z-score was 1.03 (inactive).

Which z-score does the source give for CN(C)C(=O)[C@@]1(Cc2ccccc2CN=[N+]=[N-])N=C(c2ccc(OCCCO)cc2)O[C@H]1c1ccccc1 here?
The z-score was 0.365 (inactive).

With COc1cc2c(cc1OC)CN(C(=O)[C@H]1[C@@H]3C(=O)O[C@@H](c4ccccc4)[C@@H](c4ccccc4)N3[C@@H](c3ccc(O)cc3)[C@]13C(=O)Nc1ccc(C#CC4=CCCCC4)cc13)CC2 as the compound, how does the z-score read?
The z-score was 0.203 (inactive).

Which z-score does the source give for CN1C(=O)C2C=CC(C(O)c3cc(C(F)(F)F)cc(C(F)(F)F)c3)N(N3CCCCC3)C2C1=O (centres undefined) here?
The z-score was 1.69 (inactive).

With COCC(=C=CC[C@H](O)c1ccccc1OCCO)C[C@H](O)c1cc(Cl)cc(Cl)c1O as the compound, how does the z-score read?
The z-score was -24.4 (active).

Which z-score does the source give for CCCN1C(=O)[C@]2(CCS(=O)(=O)c3ccccc3)N=C(c3ccc(OCCCO)cc3)O[C@@H]2c2ccccc21 here?
The z-score was -0.559 (inactive).

With COc1cc2c(cc1OC)CN(C(=O)[C@H]1[C@@H]3C(=O)O[C@@H](c4ccccc4)[C@@H](c4ccccc4)N3[C@@H](c3ccc(O)cc3)[C@]13C(=O)Nc1ccc(C#CCNC(N)=O)cc13)CC2 as the compound, how does the z-score read?
The z-score was 0.485 (inactive).

With CN(C)CCCNC(=O)[C@@]1(C)c2ccccc2C(=O)N(Cc2cc(F)cc(C(F)(F)F)c2)[C@H]1c1ccc(CO)cc1 as the compound, how does the z-score read?
Its z-score is -1.46 (inactive).

With O=C1C2C=CC(C(O)C3CCCCC3)N(Nc3ccc([N+](=O)[O-])cc3)C2C(=O)N1c1ccccc1 (centres undefined) as the compound, how does the z-score read?
Its z-score is 0.139 (inactive).

For O=C1OCCC/C=C\[C@H]2OC34C=CCN(c5ccc6ccccc6c5)C(=O)[C@H]3N(CCCCCCO)C(=O)[C@@H]4C12 (some centres undefined), which z-score is on record?
The z-score was -1.96 (inactive).

Which z-score does the source give for COCCOC(=O)N1C(=O)[C@@]2(c3cc(C#CCNC(N)=O)ccc31)[C@H](C(=O)NC[C@H](O)c1ccccc1)[C@H]1C(=O)O[C@H](c3ccccc3)[C@H](c3ccccc3)N1[C@@H]2c1ccccc1OCCO here?
Its z-score is 1.56 (inactive).

With CC(C)(C)OC(=O)CC[C@@]12N=C(c3ccc(OCCCO)cc3)O[C@@H]1c1ccccc1N(CCS(=O)(=O)c1ccccc1)C2=O as the compound, how does the z-score read?
The z-score was -0.0877 (inactive).

For COC(=O)[C@@]1(Cc2ccc(F)cc2)[C@H]2c3cc(C(=O)N4CCCC4)n(Cc4cc(C)n(C)n4)c3C[C@H]2CN1C(=O)c1ccccc1, which z-score is on record?
The z-score was -0.408 (inactive).

For COC(=O)c1c(CC[C@@H](CO)NC(=O)N2CCC[C@H]2Cn2cc(-c3ccccn3)nn2)oc(C(C)=O)c1C(=O)OC, which z-score is on record?
Its z-score is -0.833 (inactive).

For CCOC(=O)[C@H]1CC=C2CC1C(=O)N1CCC[C@@H]1[C@@H]2O[Si](C)(C)C(C)(C)C (some centres undefined), which z-score is on record?
The z-score was -2.4 (inactive).

Which z-score does the source give for C=CCC(OC(C)=O)[C@@H]1[C@@H](N(Cc2ccc(-c3ccccc3)cc2)C(=O)Cc2ccc(F)cc2)c2cc(OCCCO)ccc2N1C(=O)c1ccc(-c2ccccc2)cc1 (some centres undefined) here?
Its z-score is -2.19 (inactive).

Which z-score does the source give for CCOC(=O)C[C@H]1[C@H](OC(=O)Cc2ccc3c(c2)OCO3)[C@@H](NC(=O)c2ccc(-c3ccccc3)cc2)c2cc(OCCCO)ccc2N1C(=O)c1ccc2ccccc2n1 here?
Its z-score is -1.84 (inactive).

Which z-score does the source give for COCCCNC(=O)[C@@]1(Cc2ccccc2)N=C(c2ccc(OCCCO)cc2)O[C@H]1c1ccccc1 here?
The z-score was -1.69 (inactive).

For NC(=O)[C@@H]1[C@H]2C(=O)O[C@H](c3ccccc3)[C@H](c3ccccc3)N2[C@H](c2ccc(O)cc2)[C@@]12C(=O)Nc1ccc(C#CC3(O)CCCCCC3)cc12, which z-score is on record?
The z-score was 0.505 (inactive).

For COc1cc2c(cc1O)C(C1CC1)N(Cc1cc3c(cc1Br)OCO3)CC2 (centres undefined), which z-score is on record?
Its z-score is 0.19 (inactive).

Which z-score does the source give for CCCCCC1=C2CNC(CCC)(C(=O)OC)C=C2C(C)C1=O (centres undefined) here?
The z-score was 0.0131 (inactive).

Which z-score does the source give for COc1ccc(C(O)C2C=CC3C(=O)NC(=O)C3N2Nc2ccccn2)c2ccccc12 (centres undefined) here?
Its z-score is -0.327 (inactive).

With COC(=O)C(CC#Cc1ccc2c(c1)[C@]1(C(=O)N2)[C@H](C(=O)O)[C@H]2C(=O)O[C@H](c3ccccc3)[C@H](c3ccccc3)N2[C@@H]1c1ccc(O)cc1)C(=O)OC as the compound, how does the z-score read?
The z-score was 1.06 (inactive).

With CC1(C)[C@@H]2CC(C(O)C3C=CC4C(=O)N(c5ccccc5)C(=O)C4N3Nc3ccccc3)=C[C@H]1C2 (some centres undefined) as the compound, how does the z-score read?
The z-score was -0.4 (inactive).

With COc1ccc([Si](C)(C)[C@H]2[C@H](CCn3cc([C@H](O)c4ccccc4)nn3)O[C@@]3(C(=O)N(Cc4cccc(N5CCOC5=O)c4)c4ccccc43)[C@@H]2C)cc1 as the compound, how does the z-score read?
Its z-score is -0.0578 (inactive).

Which z-score does the source give for COc1cc2c(cc1O)C=[N+](Cc1cccc(OC(F)(F)F)c1)CC2 here?
Its z-score is -1.65 (inactive).

With COC(=O)[C@@]1(Cc2ccc(OC)cc2)[C@H]2c3cc(C(=O)N(C)C)n(CCN4CNCC4=O)c3C[C@H]2CN1C(=O)c1ccccc1 as the compound, how does the z-score read?
Its z-score is -0.693 (inactive).
